Source: PubChem BioAssay (National Center for Advancing Translational Sciences (NCATS))
PI5P4K alpha inh: blocks human PI5P4K alpha kinase activity; P48426; PI5P4Kalpha enzyme, ADP-Glo luminescence, 60 min; hits give low values; max response, %; actives 1.2% (n = 330,000); active = max response of -50% or lower; inconclusive = between -30% and -50%; inactive = -30% or higher; note: value at the top dose of about 77 µM
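ADP-Glo luminescence end-point after a 60 min room-temperature kinase reaction. PI5P4Kalpha and substrate in HEPES pH 7.4 buffer with EGTA, 0.1% CHAPS and 5% DMSO; ATP at 5 microM final.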
PI4K2A block: inhibitors of human PI4K2A. actives 0.13% (n = 420,000). purified PI4K2A, ADP-Glo luminescence, 1 h; hits give low values. activity change, negative = inhibition, % at 76.9 µM; in the data active = activity change below about -50%; inconclusive = mostly about -30% to -49%
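PI4K2A activity was measured by ADP-Glo luminescence: enzyme (4 ug/mL stock) and phosphatidylinositol (1.2 mM stock) in Tris pH 7.5/MgCl2/EGTA/Triton X-100 buffer were reacted with ATP (300 microM stock) for one hour at ambient temperature.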
POLB inh: inhibitors of human DNA polymerase beta | P06746 | Pol beta primer extension/strand displacement, fluorescence kinetic | Potency, µM (series often up to 114 µM), actives largely listed as inhibitors | actives 1.3% (n = 340,000) | AID 485314
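Pol beta (10 nM) was preincubated with compound for 15 min at room temperature. The reaction was then started with 50 nM substrate and read immediately and after a further 10 min at room temperature.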
POLI inh: inhibitors of human DNA polymerase iota. Q9UNA4. Pol iota fluorescent replication assay, 10 min. Potency, µM (titrated, usually from 115 µM), most hits filed as inhibitors. actives 1% (n = 390,000). AID 588590
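Pol iota at 10 nM preincubated 15 min with compounds at room temperature; reaction started with fluorescent substrate, 50 nM final. Fluorescence read kinetically at 0 and 10 min; buffer-only wells as negative control.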
Pol kappa inh: DNA polymerase kappa (human) inhibition | Potency, µM (series often up to 107 µM), usual class: inhibitors | purified Pol kappa, fluorescent DNA synthesis assay, 10 min | Q9UBT6 | AID 588579 | actives 0.53% (n = 400,000)
Target sequence (Q9UBT6 whole entry, looked up): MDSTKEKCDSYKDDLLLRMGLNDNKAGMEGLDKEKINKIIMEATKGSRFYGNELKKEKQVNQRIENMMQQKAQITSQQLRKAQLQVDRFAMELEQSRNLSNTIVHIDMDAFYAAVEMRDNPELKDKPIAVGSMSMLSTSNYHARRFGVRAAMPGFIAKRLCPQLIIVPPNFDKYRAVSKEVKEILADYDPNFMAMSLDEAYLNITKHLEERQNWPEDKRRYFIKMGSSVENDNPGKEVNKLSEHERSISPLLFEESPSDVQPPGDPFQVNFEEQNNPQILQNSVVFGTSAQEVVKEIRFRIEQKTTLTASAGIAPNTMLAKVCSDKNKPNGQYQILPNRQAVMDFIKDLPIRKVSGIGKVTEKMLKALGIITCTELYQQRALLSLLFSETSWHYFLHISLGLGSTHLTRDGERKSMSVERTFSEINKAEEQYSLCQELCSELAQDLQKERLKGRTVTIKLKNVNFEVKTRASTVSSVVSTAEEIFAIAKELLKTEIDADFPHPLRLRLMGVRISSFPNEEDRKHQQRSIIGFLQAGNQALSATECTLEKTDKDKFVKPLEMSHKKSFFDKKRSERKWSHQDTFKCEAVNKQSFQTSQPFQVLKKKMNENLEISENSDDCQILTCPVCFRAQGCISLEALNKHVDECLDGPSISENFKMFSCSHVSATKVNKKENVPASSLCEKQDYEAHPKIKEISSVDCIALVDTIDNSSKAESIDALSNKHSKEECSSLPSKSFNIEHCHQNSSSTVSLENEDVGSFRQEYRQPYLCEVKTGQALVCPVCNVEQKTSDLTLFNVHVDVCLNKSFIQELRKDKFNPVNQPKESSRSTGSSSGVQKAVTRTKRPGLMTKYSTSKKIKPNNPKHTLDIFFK
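First, compounds were pin-transferred onto 10 nM Pol kappa. After 15 min at room temperature, substrate was added to 50 nM final. Fluorescence was then measured kinetically at 0 and 10 min.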
POLH inh: inhibitors of human DNA polymerase eta; AID 588591; actives 1.2% (n = 390,000); recombinant Pol eta, fluorescent DNA replication assay; Potency, µM (top dose mostly 114 µM), most hits filed as inhibitors
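Fluorescent replication assay: 50 nM final substrate added after a 15 min room-temperature compound preincubation with 10 nM enzyme. Signal taken at 0 min and again at 10 min.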
Hits are given with their value; 0 = inactive; ? = inconclusive; - = no result shown; ! = not active in a repeat; [ ] = dose if it differs, or a comment. The list is not random: actives were taken first. Their share in the collection is about 2.8%. Unless noted, calls come from the whole dose curve; as a rule, active = well fitted inhibition curve with a large enough effect; inconclusive = small, poorly fitted or top-dose-only effect, or another doubt; inactive = no such curve, though single readings can be large or run the other way.

SMILES	PI5P4K alpha inh	PI4K2A block	POLB inh	POLI inh	Pol kappa inh	POLH inh
CCOc1ccc(NC(=O)c2cc(S(=O)(=O)N3CCCCCC3)cn2C)cc1	-	0	0	0	0	0
Cc1ccc(C)c(SCC(=O)Nc2ccc(S(=O)(=O)Nc3ncccn3)cc2)c1	?	0	?	?	0	50.1µM
Cc1cccc(C(=O)OCC(=O)c2ccc(CC(=O)N3CCOCC3)s2)c1C	-60	0	-	0	79µM	10µM
COc1ccc(OC)c(Nc2nc(NCCCN(C)C)nc(N)c2[N+](=O)[O-])c1	0	0	35µM	32µM	?	50µM
CCCS(=O)(=O)N1CC(=O)N(c2cccc(Cl)c2)C(C)(C(=O)NC2CCCCC2)C1 (stereo not drawn)	-	0	0	0	0	0
C(=C\c1nc2ccccc2s1)/c1ccc2c(c1)OCO2	-	-	-	0	0	-
O=C(CN1C(=O)C2CC=CCC2C1=O)Nc1ccc(Br)cc1 (stereo not drawn)	0	0	0	0	0	0
Cc1c(C(=O)O)sc2nc(SCC(=O)Nc3ccc(S(=O)(=O)NCCCC(=O)O)cc3)[nH]c(=O)c12	-70	0	0	0	?	0
Cc1ccc(/C=C2\Oc3cc(OCC(=O)NN)ccc3C2=O)o1	0	0	0	79µM	0	0
N#C/C(=C\c1ccc(-c2ccc(F)cc2F)o1)c1nc2ccccc2[nH]1	-	0	?	?	0	0
CC(C)n1nc(-c2cc3cc(O)ccc3[nH]2)c2c(N)ncnc21	-	0	-	-	-	-
Cc1[nH]c2ccccc2c1C1=CC(=O)C=CC1=O	-97.0	0	-	?	0	?
O=c1[nH]c(SCc2c(F)cccc2Cl)nc2c1CCCC2	-	0	0	0	0	-
COc1cc(C2C(=O)N(C3CCCCCC3)CC(=O)N2CCc2ccccc2)ccc1OC(C)C (stereo not drawn)	-	0	0	0	0	0
COc1ccc(-n2c(=O)c(C)nc3cnc(Nc4cccc(OC)c4)nc32)cc1	-	-	-	-	0	-
CCN1C(=C(C#N)C#N)C=Cc2cc(C)ccc21	0	0	0	0	0	0
O=C(CSc1nnc(SCc2ccc(Cl)cc2)s1)N/N=C/c1ccc(C(=O)O)cc1	0	0	0	0	0	0
CC(C)N1CCc2c(sc(NC(=S)NC(=O)c3ccccc3)c2C#N)C1	-51	0	0	0	0	0
Cc1ccc(-n2c3c(cc(C(=O)Nc4cccc(Cl)c4)c2=O)C(=O)CC(C)(C)C3)cc1	-	0	0	0	0	0
COC(=O)[C@@H]1N=C(c2ccc(OC)cc2)O[C@]12C(=O)N(Cc1cn(-c3ccccc3)nn1)c1cccc(Cl)c12	-	0	-	-	-	-
CCN(CC)C(=O)/C(C#N)=C/c1cc(O)c(O)c([N+](=O)[O-])c1	-	0	-	-	6.7µM	-
CCN(CC)c1ccc(/C=C/c2ccc3ccccc3n2)cc1	-	-	-	?	40µM	-
CC(=O)C[C@H]1c2cc(F)cc(F)c2S(=O)(=O)N1C1CCN(Cc2ccccc2)CC1	-	-	-	0	0	-
O=C1C=CC(=Nc2ccc3c(c2)Cc2cc(F)ccc2-3)O1	-58	0	-	0	0	0
COc1cccc2c1C(=O)C=C(C)C2=O	0	0	0	0	0	?
SMILES	PI5P4K alpha inh	PI4K2A block	POLB inh	POLI inh	Pol kappa inh	POLH inh
C#CCOCCOCCOCCNc1nc(N2CCN(C(=O)Cn3cc(CCCN=C(N)N)nn3)CC2)nc(N2CCN(C(=O)[C@H]([C@@H](C)CC)n3cc(CCCCN)nn3)CC2)n1	0	0	-	?	0	0
Cc1ccn2c(=O)nc(SCC(=O)Nc3cccc4ccccc34)nc2c1	0	0	-	?	0	79µM
CCCOc1ccc(C2C(C(=O)c3ccc(C)o3)=C(O)C(=O)N2Cc2ccco2)cc1 (stereo not drawn)	0	0	39.8µM	?	0	0
Cc1oc(C)c2c(=O)ccc3c(c12)OC(N)=C(C#N)C3c1ccc(F)cc1 (stereo not drawn)	?	0	20µM	?	?	?
CCOC(=O)c1sc2nc(-c3ccco3)c3c(c2c1N)CC(C)(C)OC3	?	0	40µM	0	0	?
Cc1ccc(CNC(=O)c2ccc3c(=O)[nH]c4c(C(=O)NCC5CCCO5)sc(=S)n4c3c2)cc1 (stereo not drawn)	0	0	0	0	0	0
C=CC(=O)Nc1cccc(N(C)c2ccnc(Nc3ccc(N4CCN(C)CC4)cc3)n2)c1	-65.2	0	-	?	0	0
O=C(Cn1c(=O)oc2cc(S(=O)(=O)N3CCCC3)ccc21)NCc1ccc(Cl)cc1	-	0	?	0	0	0
COc1ccc(C2C(C(=O)Nc3cc(OC)ccc3OC)CCC(=O)N2c2ccc(OC)cc2)cc1 (stereo not drawn)	-	0	-	-	-	-
N#C/C(=C\c1ccc(-c2ccccc2C(=O)O)o1)c1nc2ccccc2[nH]1	-69	0	0	0	0	?
O=C(NCc1ccccc1)c1cccc(Br)n1	0	0	0	79.4µM	0	0
Cc1oc2c(O)c(O)ccc2c(=O)c1-c1ccccc1	0	0	?	?	?	0
C[C@H]1O[C@@H](O[C@H]2CC[C@@]3(C)[C@H](CC[C@@H]4[C@@H]3C[C@@H](O)[C@]3(C)[C@@H](C5=CC(=O)OC5)CC[C@]43O)C2)C[C@H](O)[C@@H]1O[C@H]1C[C@H](O)[C@H](O[C@H]2C[C@H](O)[C@H](O[C@@H]3O[C@H](CO)[C@@H](O)[C@H](O)[C@H]3O)[C@@H](C)O2)[C@@H](C)O1	-	0	-	-	-	-
COc1ccc(OCC(=O)NCC(c2ccc(OC)cc2)N2CCCCC2)cc1 (stereo not drawn)	0	0	89.1µM!	0	0	0
Cc1nc(SCC(=O)c2cccc([N+](=O)[O-])c2)n[nH]1	-63	0	0	0	0	0
COc1cc(C(=S)N2CCCC2)ccc1O	-	0	0	0	?	0
CCOc1ccc(CNC(=O)c2cc3c(s2)-c2ccccc2OC3)cc1	-	0	32µM	?	0	0
COc1cc(C(=S)N2CCCCC2)ccc1O	-	0	0	56.2µM	0	0
CN1C(=O)/C(=C\c2ccccc2OCc2ccccc2)SC1=S	0	0	0	0	0	0
N#Cc1cnc2sc3ccccc3n2c1=N	-61	0	0	0	0	0
Cc1ccc(Cl)c(OC(=O)C2CSC3(C)CCC(=O)N23)c1 (stereo not drawn)	0	0	-	0	0	0
